Bioassay records from PubChem BioAssay.
ELG1 genotox: genotoxicity induction in ELG1-luciferase HEK293T cells; HEK293T ELG1-luciferase reporter, luminescence, 16 h; Potency, µM (series often up to 46 µM), without a hit: at the top dose activity change, positive = activation, usual class: activators; hit rate 1.3% among 330,000; AID 504466; also: % of control where 0% means no effect; nearly all actives have a fitted effect of over 60% in size
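Genotoxicity was scored as increased ELG1-luciferase reporter signal, measured by ONE-Glo luminescence (30 min, room temperature). Compound or vehicle exposure of the HEK293T reporter cells lasted 16 hr at 37°C.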
SMN2 splice enh: increases expression of the SMN2 splice variant; HEK293 SMN2-luciferase splicing reporter, luminescence, 30-36 h; hit rate 2.8% among 210,000; AID 1458; Potency, µM (titrated, usually from 46.1 µM), for inactives: at the top dose activity change, positive = activation, hits mostly activators; also: % of control where 0% means no effect; nearly all actives have a fitted effect of over 55% in size
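HEK293 cells carry an SMN2 minigene-luciferase reporter in which exon 7 inclusion puts luciferase in frame. Cells were seeded at 2000 cells/well, attached for 10-12 hours, then exposed to compounds for 30-36 hours at 37C before ONE-Glo luminescence.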
FLuc counter: inhibits or activates purified firefly luciferase, miR-21 counter-screen. hit rate 6.9% among 360,000. P08659. purified FLuc, Km substrates, luminescence inhibition. Potency, µM (titrated, usually from 57.5 µM), for the others: at the top dose activity change, negative = inhibition, hits mostly inhibitors. AID 588342;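 also: plate controls were vehicle for no effect and reference inhibitor for full effect; nearly all actives have a fitted effect of over 55% in size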
Target sequence (P08659 whole entry, looked up): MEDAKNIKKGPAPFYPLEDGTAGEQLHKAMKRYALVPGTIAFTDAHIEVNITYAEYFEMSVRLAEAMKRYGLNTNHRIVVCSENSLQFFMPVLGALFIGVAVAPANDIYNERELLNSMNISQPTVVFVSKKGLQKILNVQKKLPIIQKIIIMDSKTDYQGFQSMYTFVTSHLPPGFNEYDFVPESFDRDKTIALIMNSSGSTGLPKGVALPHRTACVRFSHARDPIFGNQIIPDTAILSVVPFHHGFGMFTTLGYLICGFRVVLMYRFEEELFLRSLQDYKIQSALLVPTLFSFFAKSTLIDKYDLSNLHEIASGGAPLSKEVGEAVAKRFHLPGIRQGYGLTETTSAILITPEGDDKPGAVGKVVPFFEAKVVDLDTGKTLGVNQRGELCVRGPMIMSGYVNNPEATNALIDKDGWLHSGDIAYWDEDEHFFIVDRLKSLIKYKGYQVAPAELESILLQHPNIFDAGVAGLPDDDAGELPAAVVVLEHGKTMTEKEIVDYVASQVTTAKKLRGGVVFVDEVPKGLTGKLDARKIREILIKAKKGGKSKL
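Biochemical qHTS of compounds, final roughly 60 µM downward over six points, against 10 nM purified firefly luciferase using Km concentrations of substrates (10 uM D-luciferin, 10 uM ATP) in Tris acetate pH 7.5 buffer; luminescence output.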
ELG1 DNA repair: blocks ELG1-dependent DNA repair in HEK293T cells. HEK293T ELG1-luciferase reporter, luminescence, 16 h; DNA damage induced by 5-fluorouridine. Potency, µM (titrated, usually from 46.1 µM), inactives show at the top dose activity change, negative = inhibition, actives largely listed as inhibitors. hit rate 2.3% among 330,000; also: % is scaled to controls: 0 for no effect and ±100 for the full control effect; nearly all actives have a fitted effect of over 55% in size
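Reporter activity after DNA damage by 5-fluorouridine is monitored. Compound-treated cells incubate 16 hr at 37 °C, then ONE-Glo is added for 30 min before luminescence reading.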
Rab9 prom act: activates the Rab9 promoter. Huh7 Rab9 promoter-luciferase reporter, luminescence, 24 h. hit rate 2.8% among 320,000. Potency, µM (highest dose often 9.22 µM), without a hit: at the highest dose activation, negative = inhibition, most hits filed as activators; also: % of control where 0% means no effect; nearly all actives have a fitted effect of over 60% in size
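Huh7 reporter line, Rab9 promoter upstream of luciferase. Compound exposure 24 h at 37 °C in reduced-serum medium with 10% FBS. Read-out: luminescence.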
NPC1 promoter act: NPC1 promoter activation | Huh7 NPC1 promoter luciferase reporter, 24 h | hit rate 2.4% among 320,000 | Potency, µM (doses to about 9.22 µM), for the others: at the top dose activation, hits mostly activators; also: % of control where 0% means no effect; nearly all actives have a fitted effect of over 60% in size
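NPC1 promoter–luciferase Huh7 cells; 24 h compound; luminescence.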
* hit, by the source's call; u = inconclusive; x = not tested or not shown; [ ] = remark or other dose. Only some compounds are listed: those with a hit (about 9.2% of all), similar ones and a draw of the others. Calls follow the shape of the dose curve; as a rule, active = well fitted curve in the direction sought with a large enough effect; inconclusive = small, poorly fitted or top-dose-only effect, or another doubt; inactive = no such curve, though single readings can be large; an effect the other way counts as inactive or inconclusive. Potency is read from the fitted curve at half-maximal effect.

SMILES	ELG1 genotox	SMN2 splice enh	FLuc counter	ELG1 DNA repair	Rab9 prom act	NPC1 promoter act
Cc1cc(C(C)(C)C)cc(C)c1C(=O)O	-2%	x	-1%	-8%	-3%	1%
C=Cc1ccc(CN2C(=O)c3ccccc3Sc3ccc(C(=O)OCc4ccco4)cc32)cc1	x	x	3%	x	x	x
COc1cc(/C=C2/C(=N)N3C(=NC2=O)SN=C3S(=O)(=O)C(C)C)ccc1OS(=O)(=O)c1ccccc1	-1%[9.26 µM]	x	-1%	16%	3%	-2%
Cc1ccc(NC(=O)Nc2nc3c(s2)CCCCCC3)cc1C	x	x	-1%	x	x	x
CC(=O)NCCCNc1ccc([N+](=O)[O-])cc1	2%	u	19µM*	u	16%	15%
COc1ccc2nc(SCC(=O)/C(C#N)=C(\C)N)[nH]c2c1	u	x	8.5µM*	u	0.63µM*	1.1µM*
CCn1c(CN2CCCCC2)nc2cc(NC(=O)c3cccc([N+](=O)[O-])c3)ccc21	x	x	-1%	x	x	x
O=C(O)c1cc(N/N=C2/CC(c3ccccc3)Oc3ccccc32)ccc1Cl (stereo not given)	10%	-3%[1.84 µM]	27µM*	u	5%	-1%
CC(=O)Nc1ccc(NC(=O)c2cc(CN3CCCC3)on2)cc1	x	x	-3%	x	x	x
Cc1ccc(CNC(=O)CCCCn2c(=O)c3ccccc3n(Cc3ccc(C)cc3)c2=O)cc1	x	-12%	2%	x	x	x
COc1ccc(CC(=O)NCC2CCCN(Cc3ccc(SC)cc3)C2)cc1 (stereo not given)	-4%	x	-4%	-15%	0%	1%
O=C(Nc1ccc(Cl)c(Cl)c1)C1=Cc2ccccc2OC1	u	u	11µM*	u	2.5µM*	u
CCOC(=O)c1cc(-c2ccccc2)nc2nc(N3CCCCC3)sc12	-5%	5%	-13%	u	-7%	-3%
Nc1c(C(=O)Nc2ccc(C(=O)O)cc2)sc2nc3c(cc12)CCCC3	x	u	0.19µM*	x	x	x
C/C(=N\NC(=O)c1ccc(Br)cc1)c1ccccc1	u	13µM*	3.4µM*	u	1.3µM*	0.56µM*
O=c1cc(-c2ccccc2)nc2nc(CCc3ccccc3)[nH]n12	-1%	12%	u	1%	2%	0%
CC(=O)N1CCN(CC(O)COc2ccc(S(=O)(=O)N3CCOCC3)cc2)CC1 (stereo not given)	0%	x	7%	0%	-1%	-4%
Cc1ccc2oc(C(=O)N(Cc3ccncc3)CC3CCCO3)c(C)c2c1 (stereo not given)	u	x	11µM*	u	u	u
O=C(Nc1nccs1)c1ccc(COc2c(F)c(F)cc(F)c2F)o1	7%	x	0%	u	2%	24%
O=C1CCC([N+](=O)[O-])C(c2ccccc2F)N1 (stereo not given)	0%	x	0%	1%	-9%	1%
COc1cc(/C=C2\Oc3cc(O)ccc3C2=O)ccc1O	23µM*	x	8.5µM*	u	4µM*	3.2µM*
CCCS(=O)(=O)Nc1cccc(-c2cn3ccc(C)cc3n2)c1	x	13µM*	12µM*	x	x	x
Cc1csc(=NC(=O)c2ccccc2)n1C	21µM*	11µM*	13µM*	u	2.5µM*	3.2µM*
O=C(Nc1ccc(-c2noc(CCc3ccccc3)n2)cc1)c1ccco1	u	2.8µM*	4.3µM*	u	1.1µM*	1.3µM*
CCN(CC)S(=O)(=O)c1ccc(/C=C/C(=O)Nc2ccc(N3CCOCC3)cc2)cc1	-13%	x	-1%	5.2µM*	-20%	-1%
SMILES	ELG1 genotox	SMN2 splice enh	FLuc counter	ELG1 DNA repair	Rab9 prom act	NPC1 promoter act
CCCc1cc(C(=O)NNC(=S)NCC)c2ccccc2n1	3%	-70%	u	-1%	-2%	-1%
COCC(=O)Nc1ccccc1C(=O)Nc1ccc(OC)cc1	u	u	1%	u	2.8µM*	u
CC1CCc2c(sc(NC(=O)CSc3nc(N)cc(=O)[nH]3)c2C(N)=O)C1 (stereo not given)	-1%	x	17µM*	-9%	-4%	-7%
O=C(/C=C/C=C/c1ccccc1)c1ccco1	15%	x	3µM*	0%	25%	u
COc1ccc(C(=O)Nn2c(C)nc3ccccc3c2=O)c(OC)c1	0%	x	7%	-5%	15%	1%
O=C(/C=C/c1ccc(Br)cc1)c1ccco1	u	-3%[1.84 µM]	3.4µM*	u	4%	1%
Cc1ccc(Nc2nc3c(s2)CCC3)c(C)c1	21µM*	13µM*	7.6µM*	u	u	u
COc1cc(/C=N/Nc2ccnc(=O)[nH]2)ccc1O	14%	x	u	u	-2%	-1%
CCN(C(=O)c1ccc2c(c1)OCO2)C1CCS(=O)(=O)C1 (stereo not given)	0%	x	5%	u	-1%	-5%
c1ccc(C2=NNC(c3ccccn3)=NN2)nc1	u	x	3.4µM*	u	0.71µM*	3.5µM*
CN(Cc1ccc(Cl)cc1Cl)C(=O)c1cc(=O)c2ccccc2o1	-28%	x	0%	9%	-3%	-3%
CC(=O)c1cccc(Nc2ccc(-c3ccccc3F)nn2)c1	13%	11µM*	5.4µM*	u	2.2µM*	2.8µM*
CN(C)c1ccc(/C=N/NC(=O)c2cccc(C(=O)N/N=C/c3ccc(N(C)C)cc3)n2)cc1	5%	2%	u	16%	-5%	2%
Cc1ccc(Cn2cccc(NC(=O)NCc3ccccc3)c2=O)cc1	-5%	-20%	u	-21%	-4%	-4%
O=C(NC12CC3CC(CC(C3)C1)C2)c1ccco1	-5%	x	-9%	u	0%	2%
c1ccc(OCc2nc(-c3ccccc3)no2)cc1	15µM*	u	27µM*	u	u	u
Cc1ccc(/C=C/c2nc3ccccc3n2S(=O)(=O)c2cccc(Cl)c2)cc1	x	x	0.67µM*	x	x	x
Cn1c(=O)c(-c2ccccc2)nc2cnc(Oc3ccccc3)nc21	x	-3%	x	x	x	x
CCCCNC(=O)Nc1ccccc1C(=O)Nc1ccc(OC)cc1	8%	13%	11µM*	u	13%	2%
Fc1ccc(-n2ncc3c(N4CCN(Cc5ccccc5)CC4)ncnc32)cc1	x	x	-14%	x	x	x
CCOc1ccc(-c2cc(CCCC(=O)NCc3ccco3)no2)cc1	10%	10%	3.4µM*	u	-6%	6%
Cc1cccc(-c2nnc(SCCC(=O)O)o2)c1	x	-15%	11µM*	x	x	x
COc1ccc(C2C(C(=O)c3ccccc3)N3c4ccccc4C=CC3C2[N+](=O)[O-])cc1 (stereo not given)	-2%	7%	u	3%	-2%	3%
